Screens deposited in PubChem by Broad Institute.
aSyn UTR act = Activators working through SNCA 5'UTR binding (MLPCN) | alpha-synuclein 5'UTR reporter, activators screen | activity score, % (tested at 7.5 µM), hits read low | 300,000 tested, 7.1% active | AID 1814; in the data active means activity score below about -60%
The depositor's hits bear a star. A selection follows.

SMILES	aSyn UTR act
Cc1cc(C)nc(/N=C(\N)N2CCc3ccccc32)n1	-62*
Brc1ccc(-c2nc(-c3ccncc3)no2)o1	-188*
c1ccc2[nH]c(SCc3cn4ccccc4n3)nc2c1	-62*
CC(=O)N1N=C(c2ccc(C)o2)CC1c1ccc(Br)cc1 (stereo not drawn)	-199*
COc1ccc(NC(=S)Nc2ccccn2)cc1	-168*
COc1ccc(NC(=O)Nc2cc3oc4ccccc4c3cc2OC)cc1	-152*
O=C(OCc1ccccc1)c1cccc(-c2nnc(-c3ccccc3)o2)c1	-69*
CCOc1ccc(Nc2cc(C)nc(-n3nc(C)cc3C)n2)cc1	63
Cc1cccc(C(=O)NC(=S)Nc2ccc(N3CCOCC3)cc2)c1	-66*
COc1ccccc1NC(=O)c1ccc(-c2ccccc2[N+](=O)[O-])o1	-125*
c1ccc2cc(-c3cc4ccccn4c3)ccc2c1	-98*
Fc1ccc(C[n+]2csc3ccccc32)cc1	-109*
Cc1cc2nc(-c3cccc(NC(=O)c4ccc(Br)o4)c3)oc2cc1C	-77*
CCOC(=O)C1CCN(c2ncnc3c(C)csc23)CC1	-69*
CC(C)CC(NC(=O)CNC(=O)C1O[C@@H]2OC(C)(C)O[C@@H]2[C@H]2OC(C)(C)O[C@@H]12)C(=O)O (stereo partly drawn)	-84*
Nc1ccc(-n2nc3ccccc3n2)cc1	58
O=C(CSc1nnc(-c2ccccc2)o1)N1CCCC1	-102*
COc1ccc(NC(=O)Cn2nnc(-c3ccccc3NC(=O)c3cccs3)n2)cc1	-169*
Cc1ccn2cc(CSc3ccccc3)nc2c1	-88*
COc1ccc2[nH]cc(/C=C/C(=O)c3ccccc3)c2c1	-245*
CCCCCC(=O)Nc1ccc2ccccc2c1	-175*
COc1ccc(-c2cn3ccccc3n2)cc1OC	-171*
CN(C)CC/C=C1/c2ccccc2CS(=O)(=O)c2ccccc21	-74*
O=C(/C=C/c1ccc(F)cc1)NCc1ccco1	-75*
Cc1ccc2oc3nc(C)c(C(=O)O)cc3c(=O)c2c1	-103*
SMILES	aSyn UTR act
COc1ccc(/C=C2/SC(=S)N(CCC(=O)O)C2=O)cc1	98
CN1CCN(/N=C/c2ccc(Cl)c(Cl)c2)CC1	-145*
CCOc1ccc2nc(NC(=O)c3ccc(OCC4CCCO4)cc3)sc2c1 (stereo not drawn)	-99*
Cc1ccsc1/C=N/NC(=O)c1c[nH]c2ccccc12	-122*
COc1ccc(C(=O)Cc2ccc3c(c2)OCO3)c(O)c1	-107*
C/C(=N\NC(=O)c1cccc(F)c1)c1cccc(NC(=O)c2ccc(F)cc2)c1	-72*
Cc1cc2ccccn2c1C(=O)Nc1ccccc1	-109*
COc1ccc(CNc2nc3ccccc3s2)cc1OC	-141*
Cc1cc(-c2nc3ncccc3o2)ccc1N	-111*
CC(=O)c1cccc(NC(=O)c2sc(Cl)nc2C)c1	-65*
C/C(=N\Nc1ccccc1[N+](=O)[O-])c1ccccc1O	-221*
COc1ccc(C(=S)N2CCOCC2)cc1OS(=O)(=O)c1ccccc1[N+](=O)[O-]	-70*
CCN(c1ccccc1)c1ncnc2c1cnn2-c1ccccc1	-150*
Cc1cccc(C(=O)O/N=C(\N)c2cccc([N+](=O)[O-])c2)c1	-157*
Cc1cc(C(=O)CN2C(=O)NC3(CCCCC3)C2=O)c(C)n1C	-69*
CCc1ccc(NC(=O)Nc2cccc(OC)c2)cc1	-199*
Cc1ccccc1OCc1n(CC(=O)OC2CC(C)CCC2C(C)C)c2ccccc2[n+]1C (stereo not drawn)	85
Cc1cc(C)c(S(=O)(=O)Nc2ccc(N(C)C)cc2)c(C)c1-n1cnnn1	-79*
Cc1ccc(NC(=O)c2cc3ccccc3o2)cc1Cl	-270*
Cc1cccc(-c2cnn(-c3cccc([N+](=O)[O-])c3)c2N)c1	-75*
Cc1nc2ncccn2c1-c1csc(Nc2ccc(O)cc2)n1	-67*
CC(=O)c1ccc(NC(=O)c2cccc(NC(=O)c3ccccc3)c2)cc1	-116*
CCSc1nsc(NC(=O)Nc2ccccc2F)n1	-183*
CCc1ccc(C(=O)NC2CCCCC2)s1	-82*
Cc1cccc(-c2noc(Cc3ccc(Cl)cc3)n2)c1	-98*
SMILES	aSyn UTR act
Cc1cc(C)n(-c2nc(NCC(C)O)c3c4c(sc3n2)CCCC4)n1 (stereo not drawn)	-62*
Cc1ccc(-c2nc(N/N=C/c3ccccc3[N+](=O)[O-])c3ccccc3n2)cc1	-267*
O=C(NC(=O)c1ccccc1)Nc1ccccn1	64
Cc1ccc(NC(=O)C(=O)NCC2CCCO2)cc1C (stereo not drawn)	-96*
N/C(=N\N=C\c1ccc([N+](=O)[O-])cc1)c1nonc1N	-154*
CS(=O)(=O)c1ccc(Cl)c(NC(=O)CCl)c1	-88*
COc1ccc(OCCOc2ccc(C)nc2[N+](=O)[O-])cc1	-106*
COC(=O)C1=C(N)Oc2cc(N(C)C)ccc2C1c1ccccc1OC (stereo not drawn)	83
O=C(NNC(=S)NC1CCCCC1)c1ccc(Cl)s1	-62*
CC(C)(C)N1C(=O)c2ccc(C(=O)Nc3nccs3)cc2C1=O	-156*
CN(C)c1ccc(N/C=C/C(=O)c2ccccc2)cc1	-65*
